Reference: the supplement of paper PMC11732987, “Enantioselective OTUD7B fragment discovery through chemoproteomics screening and high-throughput optimisation” (Communications Chemistry, 2025)
Values without a mark were called inactive.

What was measured:
Assay in all cases: log2 ratio of Biotin-Ahx-Ub-VS probe labelling (fragment/DMSO); higher = less target engagement (more negative = stronger competition), active = hit call of the paper (q ≤ 0.05, log2 ratio ≤ -1)
Conditions in all cases: compound concentration: 200 uM; treatment time: 3 h
ALG13 = biological target: T1, ALG13 (UniProt Q9NP73)
T1 sequence (whole entry): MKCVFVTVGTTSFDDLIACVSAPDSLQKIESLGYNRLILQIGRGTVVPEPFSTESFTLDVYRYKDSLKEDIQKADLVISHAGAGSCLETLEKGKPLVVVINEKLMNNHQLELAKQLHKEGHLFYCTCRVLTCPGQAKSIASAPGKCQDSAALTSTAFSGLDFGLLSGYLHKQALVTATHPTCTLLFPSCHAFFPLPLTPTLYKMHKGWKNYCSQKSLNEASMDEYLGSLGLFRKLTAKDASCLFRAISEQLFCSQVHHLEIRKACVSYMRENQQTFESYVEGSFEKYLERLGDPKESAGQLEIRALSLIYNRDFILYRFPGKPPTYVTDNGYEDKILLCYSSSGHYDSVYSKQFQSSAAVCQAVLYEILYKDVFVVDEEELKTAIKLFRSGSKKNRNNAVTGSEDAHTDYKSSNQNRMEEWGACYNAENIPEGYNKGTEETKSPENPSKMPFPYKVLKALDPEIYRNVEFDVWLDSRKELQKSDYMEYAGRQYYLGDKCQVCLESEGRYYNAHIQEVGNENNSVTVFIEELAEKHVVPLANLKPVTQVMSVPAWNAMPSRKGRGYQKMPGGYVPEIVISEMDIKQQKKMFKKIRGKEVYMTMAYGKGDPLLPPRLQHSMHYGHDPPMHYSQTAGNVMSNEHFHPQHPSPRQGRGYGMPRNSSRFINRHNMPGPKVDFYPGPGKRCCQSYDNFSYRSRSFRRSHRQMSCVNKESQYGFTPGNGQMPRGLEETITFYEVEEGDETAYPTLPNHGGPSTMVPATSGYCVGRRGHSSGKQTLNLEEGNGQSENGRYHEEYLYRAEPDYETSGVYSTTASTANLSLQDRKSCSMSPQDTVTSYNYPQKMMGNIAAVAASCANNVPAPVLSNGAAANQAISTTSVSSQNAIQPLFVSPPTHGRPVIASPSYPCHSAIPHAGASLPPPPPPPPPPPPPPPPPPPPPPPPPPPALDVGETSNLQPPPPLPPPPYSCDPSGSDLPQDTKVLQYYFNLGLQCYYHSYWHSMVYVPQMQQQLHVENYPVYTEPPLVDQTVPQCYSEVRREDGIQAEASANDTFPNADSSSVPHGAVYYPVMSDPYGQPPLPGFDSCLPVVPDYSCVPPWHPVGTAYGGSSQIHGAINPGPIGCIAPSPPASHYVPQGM
Summary of the method: (§1)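 Fragment (200 µM) or vehicle was incubated for 3 h with triplicate HEK293T lysate samples of 495 µg, which were then treated with Biotin-Ahx-Ub-VS at 0.5 µM final for 1 h. Labelled DUBs were enriched on NeutrAvidin, digested with LysC and trypsin, and analysed by diaPASEF LC-MS/MS. Values are average log2 fragment/vehicle ratios from an unpaired t-test on global-median-normalised Spectronaut label-free quantities, using proteins with ≥2 unique peptides.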

ATXN3 = ATXN3 (UniProt P54252)
ATXN3, sequence (P54252 whole entry): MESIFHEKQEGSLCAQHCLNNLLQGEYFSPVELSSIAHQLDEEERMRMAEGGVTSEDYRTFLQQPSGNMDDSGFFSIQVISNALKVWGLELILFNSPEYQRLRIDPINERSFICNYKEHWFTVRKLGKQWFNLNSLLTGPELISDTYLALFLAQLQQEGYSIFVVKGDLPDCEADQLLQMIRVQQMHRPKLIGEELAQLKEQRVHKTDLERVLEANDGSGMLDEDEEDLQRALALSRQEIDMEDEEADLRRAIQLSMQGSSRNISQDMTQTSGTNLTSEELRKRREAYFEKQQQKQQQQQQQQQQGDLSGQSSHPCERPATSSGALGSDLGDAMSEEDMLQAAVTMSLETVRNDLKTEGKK
Summary of the method: as §1

BAP1 = biological target: T2, BAP1 (UniProt Q92560)
T2 sequence (whole entry): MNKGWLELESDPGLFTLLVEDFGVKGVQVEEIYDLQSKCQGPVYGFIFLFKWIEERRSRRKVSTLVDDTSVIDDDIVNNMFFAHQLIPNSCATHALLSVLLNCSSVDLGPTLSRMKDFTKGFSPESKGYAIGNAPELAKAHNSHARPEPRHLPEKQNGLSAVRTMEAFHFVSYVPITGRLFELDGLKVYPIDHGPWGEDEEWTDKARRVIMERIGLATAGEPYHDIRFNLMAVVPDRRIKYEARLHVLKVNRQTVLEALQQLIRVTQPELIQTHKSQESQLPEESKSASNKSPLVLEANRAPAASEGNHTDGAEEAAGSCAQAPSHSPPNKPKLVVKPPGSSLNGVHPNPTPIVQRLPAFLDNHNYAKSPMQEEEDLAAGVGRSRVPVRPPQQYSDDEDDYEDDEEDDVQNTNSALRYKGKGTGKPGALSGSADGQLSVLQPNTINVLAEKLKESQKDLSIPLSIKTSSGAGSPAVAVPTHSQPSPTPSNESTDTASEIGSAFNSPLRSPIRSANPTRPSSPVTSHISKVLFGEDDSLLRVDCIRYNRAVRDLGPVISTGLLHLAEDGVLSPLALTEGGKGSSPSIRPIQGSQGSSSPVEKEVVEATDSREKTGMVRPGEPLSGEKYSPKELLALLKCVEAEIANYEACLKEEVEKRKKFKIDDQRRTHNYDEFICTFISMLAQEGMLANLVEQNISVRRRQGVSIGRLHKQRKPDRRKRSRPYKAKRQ
Summary of the method: as §1

EIF3F = EIF3F (UniProt O00303)
EIF3F, sequence (O00303 whole entry): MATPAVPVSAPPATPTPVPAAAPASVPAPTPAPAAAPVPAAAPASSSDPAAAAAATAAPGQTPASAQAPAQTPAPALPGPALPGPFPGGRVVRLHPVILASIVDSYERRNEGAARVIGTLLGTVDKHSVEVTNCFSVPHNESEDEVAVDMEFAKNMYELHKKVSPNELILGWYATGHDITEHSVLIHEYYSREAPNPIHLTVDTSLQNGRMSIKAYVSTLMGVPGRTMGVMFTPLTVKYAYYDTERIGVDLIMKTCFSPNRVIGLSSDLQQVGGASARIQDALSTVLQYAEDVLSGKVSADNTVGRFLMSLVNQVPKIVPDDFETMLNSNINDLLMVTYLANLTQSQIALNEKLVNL
Summary of the method: as §1

EIF3H = EIF3H (UniProt O15372)
EIF3H, sequence (O15372 whole entry): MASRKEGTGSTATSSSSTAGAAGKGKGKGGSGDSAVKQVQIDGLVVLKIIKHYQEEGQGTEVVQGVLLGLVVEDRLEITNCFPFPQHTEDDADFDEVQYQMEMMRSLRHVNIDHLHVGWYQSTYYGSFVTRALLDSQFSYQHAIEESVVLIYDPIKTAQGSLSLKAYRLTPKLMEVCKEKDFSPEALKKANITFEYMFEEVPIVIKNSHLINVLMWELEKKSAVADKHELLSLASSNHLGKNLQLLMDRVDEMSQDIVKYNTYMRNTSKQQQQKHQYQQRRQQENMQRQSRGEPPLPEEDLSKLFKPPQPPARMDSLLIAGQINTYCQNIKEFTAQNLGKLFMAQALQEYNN
Summary of the method: as §1

FAM105A = biological target: T3, FAM105A (UniProt Q9NUU6)
T3 sequence (whole entry): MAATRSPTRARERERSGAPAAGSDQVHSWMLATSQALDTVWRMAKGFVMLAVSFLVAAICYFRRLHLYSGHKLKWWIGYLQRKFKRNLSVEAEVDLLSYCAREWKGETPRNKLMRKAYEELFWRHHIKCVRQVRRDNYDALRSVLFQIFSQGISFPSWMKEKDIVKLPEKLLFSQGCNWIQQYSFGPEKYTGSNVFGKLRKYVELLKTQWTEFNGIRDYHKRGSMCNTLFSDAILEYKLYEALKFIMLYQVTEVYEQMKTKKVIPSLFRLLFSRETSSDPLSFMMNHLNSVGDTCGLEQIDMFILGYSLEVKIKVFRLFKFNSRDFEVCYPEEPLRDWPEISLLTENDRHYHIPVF
Summary of the method: as §1

OTUB1 = OTUB1 (UniProt Q96FW1)
OTUB1, sequence (Q96FW1 whole entry): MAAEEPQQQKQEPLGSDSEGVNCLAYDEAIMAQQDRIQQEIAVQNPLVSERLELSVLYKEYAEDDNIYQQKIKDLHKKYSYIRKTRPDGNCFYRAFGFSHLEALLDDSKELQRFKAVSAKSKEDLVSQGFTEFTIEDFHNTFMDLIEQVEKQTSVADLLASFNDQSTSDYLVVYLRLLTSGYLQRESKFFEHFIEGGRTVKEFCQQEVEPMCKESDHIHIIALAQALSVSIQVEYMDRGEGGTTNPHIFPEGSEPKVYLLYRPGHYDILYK
Summary of the method: as §1

OTUD4 = biological target: T4, OTUD4 (UniProt Q01804)
T4 sequence (whole entry): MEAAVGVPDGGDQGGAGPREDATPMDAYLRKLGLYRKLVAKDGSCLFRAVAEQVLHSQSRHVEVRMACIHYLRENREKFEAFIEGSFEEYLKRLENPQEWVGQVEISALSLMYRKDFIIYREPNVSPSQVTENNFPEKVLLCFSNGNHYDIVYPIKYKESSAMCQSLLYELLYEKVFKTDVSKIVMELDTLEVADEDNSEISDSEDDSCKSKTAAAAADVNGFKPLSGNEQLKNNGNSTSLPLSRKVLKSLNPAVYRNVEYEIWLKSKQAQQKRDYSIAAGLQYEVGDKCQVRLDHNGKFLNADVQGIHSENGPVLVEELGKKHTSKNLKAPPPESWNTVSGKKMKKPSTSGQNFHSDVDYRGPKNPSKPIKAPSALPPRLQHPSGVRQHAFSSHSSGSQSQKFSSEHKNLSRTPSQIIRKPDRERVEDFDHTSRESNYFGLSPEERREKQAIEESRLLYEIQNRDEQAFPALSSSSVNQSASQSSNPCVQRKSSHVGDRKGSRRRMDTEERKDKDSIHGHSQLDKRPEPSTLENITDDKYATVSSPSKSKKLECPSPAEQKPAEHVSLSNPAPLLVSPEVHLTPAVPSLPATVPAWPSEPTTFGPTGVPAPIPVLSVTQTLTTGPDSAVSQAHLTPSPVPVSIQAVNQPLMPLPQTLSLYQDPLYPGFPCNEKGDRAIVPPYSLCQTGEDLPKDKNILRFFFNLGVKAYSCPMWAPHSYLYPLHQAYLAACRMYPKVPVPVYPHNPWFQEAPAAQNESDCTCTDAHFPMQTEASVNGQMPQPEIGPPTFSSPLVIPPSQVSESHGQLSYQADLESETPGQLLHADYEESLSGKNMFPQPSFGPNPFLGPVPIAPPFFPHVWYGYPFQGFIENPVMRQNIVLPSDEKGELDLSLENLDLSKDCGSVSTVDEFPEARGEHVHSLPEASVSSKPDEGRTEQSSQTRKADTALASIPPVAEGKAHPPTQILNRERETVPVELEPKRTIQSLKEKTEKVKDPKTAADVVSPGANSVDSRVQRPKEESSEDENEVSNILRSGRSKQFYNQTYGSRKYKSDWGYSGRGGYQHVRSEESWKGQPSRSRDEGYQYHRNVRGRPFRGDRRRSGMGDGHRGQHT
Summary of the method: as §1

OTUD5 = biological target: T5, OTUD5 (UniProt Q96G74)
T5 sequence (whole entry): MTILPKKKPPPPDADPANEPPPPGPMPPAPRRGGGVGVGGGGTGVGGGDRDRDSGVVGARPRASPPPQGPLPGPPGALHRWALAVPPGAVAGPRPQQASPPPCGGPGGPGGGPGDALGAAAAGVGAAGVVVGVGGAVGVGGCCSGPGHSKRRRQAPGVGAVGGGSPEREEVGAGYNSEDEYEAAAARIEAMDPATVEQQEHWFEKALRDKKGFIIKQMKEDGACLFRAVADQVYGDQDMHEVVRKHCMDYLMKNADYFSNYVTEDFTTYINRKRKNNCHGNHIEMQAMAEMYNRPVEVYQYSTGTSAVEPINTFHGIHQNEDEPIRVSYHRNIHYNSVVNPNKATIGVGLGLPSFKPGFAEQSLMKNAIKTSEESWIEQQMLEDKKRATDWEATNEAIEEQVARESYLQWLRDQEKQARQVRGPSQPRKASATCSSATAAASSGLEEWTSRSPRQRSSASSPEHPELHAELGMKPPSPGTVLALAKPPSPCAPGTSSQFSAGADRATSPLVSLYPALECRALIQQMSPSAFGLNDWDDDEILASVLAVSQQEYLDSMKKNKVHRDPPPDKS
Summary of the method: as §1

In the case of `Cc1ccc(N2CCC(NC(=O)CCl)C2=O)cc1` (centres undefined), the “log2 ratio of Biotin-Ahx-Ub-VS probe labelling” value (“log2 ratio” below) (ALG13) is reported as -0.511, the “log2 ratio” value (ATXN3) is reported as -0.0941 and the “log2 ratio” value (BAP1) is reported as -2.46 (active). For the same compound, the “log2 ratio” value (EIF3F) was 0.043, the “log2 ratio” value (EIF3H) was -0.278 and the “log2 ratio” value (FAM105A) was 0.0934. For the same compound, the “log2 ratio” value (OTUB1) was 0.0513, the “log2 ratio” value (OTUD4) was 0.0319 and the “log2 ratio” value (OTUD5) was 0.0904.
